Paper PMC12864922, “TDP-43 directly inhibits mRNA accumulation in neurites through modulation of mRNA stability”
In all, about 9,900 sequences were measured (“r (bound/input frequency ratio)”: median about 0.7, highest 2% from about 6.5 on). The list comes from a sample in which the highest values are over-represented; it also holds similar and randomly drawn sequences.

B1: ENSMUSG00000061578.946|Ksr2 (ssRNA)
RNA: GGGAGUUCUACAGUCCGACGAUCGCUUCGAUAUCCGCAUGCUAAACAAGAAGACUGCAUGUUAACGCUCCUGCCACUGUUGCCCCUUCCUUUACCCUUGGCAGACAUUGCUAAUCAAUCUCAGCACAGUUUCCAACCACAGUCAUAGAACAUUUGCCACAAAGGCCCUGGAUGUGACUAUAUGUGCUGAGAAGGGAAGGUAGUUUUCCCCCAGAAAGUCCCUUCUAAUAAACAUUGAUGACUUUAGAAUCCAUGACUCAGAAUUUUCCAGAGACCCAAUCCCUCGGGGUCCACUUAGUGAUGGCUCUUGCGGUCGCACUAGUGUGGAAUUCUCGGGUGUCAAGG
B2: ENSMUSG00000058297.101|Spock2|105:110 (ssRNA)
RNA: GGGAGUUCUACAGUCCGACGAUCGCUUCGAUAUCCGCAUGCUAAUUUGAUAUGAAAGCCCCACCACGGUCUUGUGGUGAUGAGGCAGGACCUGUACACACAGCAAGGCUUACUAUCCGUCUCCUGACAUCCGAAGAGCUCGUCGCAGCACACACUAAUGGCCCUUGGGCUGCACGUGGUUAAGCAUAGCUGUCUCUGUGGCCCAACACAAAGAGGUAAACUUACUUAAAACACAGGGGUUUUGUUGCUGUUUGUUUUUUGUUAGUUUGUUUGUUGAUAAUUGGAUUGAGGAGUUAAUCCUCUGCUCUUGCGGUCGCACUAGUGUGGAAUUCUCGGGUGUCAAGG
B3: ENSMUSG00000029636.282|Wasf3 (ssRNA)
RNA: GGGAGUUCUACAGUCCGACGAUCGCUUCGAUAUCCGCAUGCUAGCGCCAUGGCCAUCCUGGAGCCUGCGCACACGUGGCCGCUGCUGUGACUCGCUGUCCUUGGUAAUUGGUGAGAGGCUUUUUCUUUCUUUCUCAGUUCUGCUUUUCCACACUGAGACCCACCAUGUUGACAUCAUCCUCGCGACGUUGACAUUUGAGCCUUUUGUUCUGUCUCCCAUGUGCCCUGUAGAACCCAGCACUCAUGUUUGGCAAAACUUUUUUUGGUAAGGUCCUUAUGCUCUCAGGGUGGAGGGAAGACAUUACUCUUGCGGUCGCACUAGUGUGGAAUUCUCGGGUGUCAAGG
B4: ENSMUSG00000058297.560|Spock2 (ssRNA)
RNA: GGGAGUUCUACAGUCCGACGAUCGCUUCGAUAUCCGCAUGCUAACCUGGGGGUGCAAAAGGAGAUUCAAGACAUCCGUACCAAGUCAGGCAGAGCUACCCGCUUCUCAGCCCGUGUCCCACUUAAAACCGUCCGAUGUGUAAUCACUGAGCUUAGAGUUAAACAUUGUGGUCAAGUGCUUGGGUUCCGUCUGUAGAUUUAAGUGCUGACGUUGUAUCUCUCAGUAAUUUUAGAUGUCUUUUAAAAAAUCUGAACAAGUGUUAGACCCGUGUGUGCGUUGGUGGGCACUCAAGCAUCCCGUGGGCUCUUGCGGUCGCACUAGUGUGGAAUUCUCGGGUGUCAAGG
B5: ENSMUSG00000031028.59|Tub|169:181;199:203 (ssRNA)
RNA: GGGAGUUCUACAGUCCGACGAUCGCUUCGAUAUCCGCAUGCUACCCAGUCCUGGGUCAGUCCCCUGCUGCAGUGGUGUUAUCACACCGGAAAGCCUCUUCACCUGGAGGUACAGAGGGAGAGGAAGCACAAGCCUGGCUGCUGUGGCUCAGCCAUCCACUCAGCCUACGAGUCAGAGACAGUGGGUGUCCCGGGAAGCAGGGGUACAGUGACACACACACAUACUACAGGGCACUCAAGCUCAUACUAGAAAAAGCUCUGGUGGUCAGCAGAAAGCACUCCCACUUCAAAAGGGCCCAUUAGGCUCUUGCGGUCGCACUAGUGUGGAAUUCUCGGGUGUCAAGG
B6: ENSMUSG00000034801.92|Sos2 (ssRNA)
RNA: GGGAGUUCUACAGUCCGACGAUCGCUUCGAUAUCCGCAUGCUACAGAGCAAGUCCCAGGACAGCCAGGGCUACACAAAAAAACCUUGUCUCAAAAGUCAAAAUACAAACAAAAGAGAGAAAAGGAAGGAAGGAAAGAAUUUGAAAUAUUAAAAUGCAAAAGCCCUUCACCAUAGCCCCCAGGUGAUCAGCAGCAUUGCUUCCUCGGCUCCCCAGUGCUGCCCUAGGCCAGUAUAAAGACUCUGUAUUGCACUGUAGACUCUGCUAGCAGACGGCACUGAGAGGAGCCAGCGCUCGAGGGCGUUCUCUUGCGGUCGCACUAGUGUGGAAUUCUCGGGUGUCAAGG
B7: ENSMUSG00000090935.132|Synj2bp|162:172 (ssRNA)
RNA: GGGAGUUCUACAGUCCGACGAUCGCUUCGAUAUCCGCAUGCUAUCUCUCUCUCACUCACCAUCUCUGACAUCCUCCCAUAUUCUUUCUCCUCCACAUAGCCAAUACAAGAUUUAAAGUGACUGCUUAUCACCCAAAACCCUGCUAUUCAAAAUCUCCUAUUCUAAUGGAAGAGUACAGGGGUUAUUUGAAGAAAAGCUGUGGUGCACACACACACGGGGAAGCCUUGCUUAGAAUGAAUGAGAAGUUACAUAUUUUACUAGGACUGCCAAUAAAAACUCAGCUAUCAUCCAAAGAGGAAAAGCCUCUUGCGGUCGCACUAGUGUGGAAUUCUCGGGUGUCAAGG
B8: ENSMUSG00000029028.117|Lrrc47 (ssRNA)
RNA: GGGAGUUCUACAGUCCGACGAUCGCUUCGAUAUCCGCAUGCUAGCUCCAAUGUGACUCUCCUGUCUCCUGUCCUCAUGGAUCACUCAGUAACUGCUGGGGAUGUUCUGAAUCAUGUGGCCUGUGGCCGUGCUGGAGAGUCAGGUUGAACGCAGGCAUUCUAUUGAACAGUAUUUAUUUUUCUACAACAUGUUAAUAGAAUUUUUUUUUAAAUCAGCUGUGCAUAGACAGUUGAGAACAUCAUGUUGUGAGUGUAAUCUUCUUAGAGCUUGUUUCCAGGCACCGUGCUGCCGCCAUGCUCCCAGCUCUUGCGGUCGCACUAGUGUGGAAUUCUCGGGUGUCAAGG
B9: ENSMUSG00000029028.162|Lrrc47|217:221 (ssRNA)
RNA: GGGAGUUCUACAGUCCGACGAUCGCUUCGAUAUCCGCAUGCUAGCCUUCCACGGCUGUGCUUGGAACUGUAGUGCUGGUCGUUGUUGGCACAUCUGCGCCUUGGCCAAGGAAGUUAUCUAUGUCCGUGUAGUCCUUUGUAGUCAGACAGAUGCUUCGUGGACUGUGCCUCACACAUGGCCCUGCAGGCUCCAUGUCAGCGUGUCCCACUAUUCAUGUCCCAUCUCUGUGCAUCCUGACUGCGCACAUCCCAUCUCCGCAACACAACGCAUCUGUACCAGCACACAGCUGCCAUCCCUCGAGCCCUCUUGCGGUCGCACUAGUGUGGAAUUCUCGGGUGUCAAGG
B10: ENSMUSG00000004113.139|Cacna1b|48:52;226:230 (ssRNA)
RNA: GGGAGUUCUACAGUCCGACGAUCGCUUCGAUAUCCGCAUGCUACACCAGUGAUCUCACGUCUCUUGUGGUCUUGGAGUCAAAUAGCACAUCAUACUAGAGAUGCGCUCAAGGGCCUGCCUUUCACCUACACUGUCACCAUAACAGGGACCAAAUCUGGAGGAUGUCCUUGCUGUUGAUUCUGGUUUUCAGUCACAACACUUUCACUGUUUGUCAUUUCUAUGUAGUUGAUCUAGAAAAAGCAGAAAUCAAAACAGGAAAGGAAAUGUUACACAAACUUUAAAAAAAAAGUCAACAUGUAGGAACUCUUGCGGUCGCACUAGUGUGGAAUUCUCGGGUGUCAAGG
B11: ENSMUSG00000031028.90|Tub|13:17;146:150 (ssRNA)
RNA: GGGAGUUCUACAGUCCGACGAUCGCUUCGAUAUCCGCAUGCUAGGCACUCAAGCUCAUACUAGAAAAAGCUCUGGUGGUCAGCAGAAAGCACUCCCACUUCAAAAGGGCCCAUUAGGCCCAAAGGGGGUUAGGAGUGGUAGGGAUAGGUGCGUGGCAGGUCCCUGCUAGGAUUGCAGGGGCCUGGCCAACACAAUUAGCUGGAGGCUUAGAAUGCUAGCUCAUUUGUUGCUACAGAUUUGCCCAGUGCUUGCACACGUAAGAACCCAGCUCUCAAGGCCAAAUAUCUGAGUGGAUGGGGAUGACUCUUGCGGUCGCACUAGUGUGGAAUUCUCGGGUGUCAAGG
B12: ENSMUSG00000061578.112|Ksr2 (ssRNA)
RNA: GGGAGUUCUACAGUCCGACGAUCGCUUCGAUAUCCGCAUGCUAACCCUUCUCCCAUUUUGUAAGAACACUGUUCUAACUCACCUCAUGCCCACGCUACCCUGGGCAACUGGAGAACACCAUAGCGUUUCAGCUGAUGUGACAUUUGGUGUGACCUUUACCAGUUCACCAUCAUUCAUGGCUUCCCCCAAAGUCCCGAGUCCUGAGAACCGGGGCUGUGGCAAGAGAGUUCUGGUGUGUUCUCUCUGUGGGGCUAGCAAUGCCGGGGUUAAGUUCUCCCUCGGUGAUGGAGACGGUCCUGGGUACUCUUGCGGUCGCACUAGUGUGGAAUUCUCGGGUGUCAAGG
B13: ENSMUSG00000090935.58|Synj2bp (ssRNA)
RNA: GGGAGUUCUACAGUCCGACGAUCGCUUCGAUAUCCGCAUGCUACACAGGUUACCAGUGCAGAAUGGACCUAUAGUACAUCGAGGUGAAGGAGAGCCAAGUGGAGUUCCUGUAGCUAUGGUGCUGCUACCAGUGUUUGCCCUCACCAUGGUAGCAGUUUGGGCCUUCGUGAGAUACCGAAAGCAGCUUUGAAAUGCUUGCUGUCUUCCAGUGUGUCCAAUGAACUCUCUCUCUCACUCACCAUCUCUGACAUCCUCCCAUAUUCUUUCUCCUCCACAUAGCCAAUACAAGAUUUAAAGUGACUGCUCUUGCGGUCGCACUAGUGUGGAAUUCUCGGGUGUCAAGG

Target: TDP-43 (Homo sapiens, UniProt Q13148 1-414)
Experiment: RNA Bind-n-Seq with designed 260-mer pool; 25 mM Tris-HCl, 150 mM KCl, 3 mM MgCl2, BSA (printed 500 mg/mL), 20 units/mL SUPERase IN; pH not stated; 500 nM RNA pool, 1 h, 4 C; TDP-43 5, 50, 500 nM; high values mean tight binding
Settings: protein: recombinant; tags: SBP (GST cleaved off with PreScission; pGEX-GST-SBP)
How it was run: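 Recombinant SBP-tagged TDP-43 at 5, 50 or 500 nM was captured on streptavidin beads, then incubated 1 h at 4 °C with 500 nM of an in vitro-transcribed 260-nt 3′ UTR oligo pool in 25 mM Tris-HCl, 150 mM KCl, 3 mM MgCl2, BSA and SUPERase IN. Bound RNA was washed, eluted with biotin, reverse transcribed, PCR-amplified and sequenced. Binding is R, each oligo's mapped-read-normalized abundance in the bound sample divided by its abundance in input. Duplicates used two independent protein batches.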

Sequence of TDP-43 (Q13148 whole entry): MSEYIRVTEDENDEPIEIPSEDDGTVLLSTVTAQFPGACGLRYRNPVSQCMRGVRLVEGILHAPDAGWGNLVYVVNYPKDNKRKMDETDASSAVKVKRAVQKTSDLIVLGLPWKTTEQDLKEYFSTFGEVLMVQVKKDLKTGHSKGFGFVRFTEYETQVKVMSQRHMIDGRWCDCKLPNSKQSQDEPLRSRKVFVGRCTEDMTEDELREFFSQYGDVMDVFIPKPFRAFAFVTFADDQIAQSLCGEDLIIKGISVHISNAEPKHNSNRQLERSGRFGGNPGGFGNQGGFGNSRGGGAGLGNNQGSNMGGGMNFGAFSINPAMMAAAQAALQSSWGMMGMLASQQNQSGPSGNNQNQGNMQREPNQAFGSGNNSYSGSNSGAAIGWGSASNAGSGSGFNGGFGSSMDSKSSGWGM

In order of falling binding signal:
1. B13  1.69 R (bound/input frequency ratio)
2. B11  1.27 R (bound/input frequency ratio)
3. B2  1.12 R (bound/input frequency ratio)
4. B3  0.86 R (bound/input frequency ratio)
5. B7  0.765 R (bound/input frequency ratio)
6. B5  0.754 R (bound/input frequency ratio)
7. B9  0.706 R (bound/input frequency ratio)
8. B4  0.604 R (bound/input frequency ratio)
9. B12  0.565 R (bound/input frequency ratio)
10. B6  0.552 R (bound/input frequency ratio)
11. B1  0.389 R (bound/input frequency ratio)
12. B8  0.231 R (bound/input frequency ratio)
13. B10  0.174 R (bound/input frequency ratio)
